Giardia FBPA inh = blocks Giardia fructose-bisphosphate aldolase activity; A8B2U2; purified Giardia FBPA; Potency, µM (top dose mostly 59.6 µM), most hits filed as inhibitors; 290,000 compounds, 0.71% hits; note: nearly all actives have a fitted effect of over 55% in size
Target sequence (A8B2U2 whole entry, looked up): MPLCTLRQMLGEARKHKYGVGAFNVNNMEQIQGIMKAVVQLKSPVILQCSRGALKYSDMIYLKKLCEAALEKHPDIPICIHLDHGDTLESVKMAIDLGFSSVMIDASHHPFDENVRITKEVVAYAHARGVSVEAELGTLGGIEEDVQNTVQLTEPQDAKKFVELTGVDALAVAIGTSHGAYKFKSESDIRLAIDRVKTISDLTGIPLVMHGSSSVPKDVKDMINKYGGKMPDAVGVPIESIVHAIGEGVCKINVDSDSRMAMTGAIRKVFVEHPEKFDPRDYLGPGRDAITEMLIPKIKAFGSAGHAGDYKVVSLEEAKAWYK
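Giardia FBPA (40 nM reagent) was preincubated 10 min at RT with compound (up to 57.5 uM final), then substrate plus GAPDH/TPI/NAD/arsenate coupling system with diaphorase/resazurin was added; resorufin fluorescence (525/598 nm) was read after 20 min.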
Pf growth 48h = inhibits P. falciparum growth in the first generation, 48 h; P. falciparum luciferase growth in erythrocytes, 48 h; Potency, µM (series often up to 28.7 µM), actives largely listed as inhibitors; 310,000 compounds, 5.9% hits
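Parasite viability was followed by luminescence of a genomically integrated firefly luciferase. Cultures held 0.1% parasitemia at 2% hematocrit (final), incubated under 5% CO2 at 37 C.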
NS1 function inh = blocks influenza NS1 protein function | Potency, µM (titrated, usually from 46.1 µM) | AID 2326 | 270,000 compounds, 0.4% hits; calls by dose curve; note: actives are rising curves; nearly all actives have a fitted effect of over 50% in size
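Growth recovery, yeast-based: influenza A NS1 expressed in S. cerevisiae causes slow growth, and suppressors are detected by OD600. The parent strain without NS1 is used as positive control.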
Shiga toxin inh = Shiga toxin inhibition | 290,000 compounds, 9.2% hits | inhibition, % at 38.7 µM | Vero cells, Shiga toxin protein synthesis inhibition reporter; in the data active = inhibition mostly above about 28%, no sharp cut-off; inactive = mostly below about 43%
CHX counter = counter-screen for Shiga toxin inhibitors: cycloheximide protein synthesis inhibition | cell reporter, cycloheximide protein synthesis inhibition counterscreen | max response, % | 300,000 compounds, 12% hits | AID 2314; in the data active = max response mostly above about 13%, no sharp cut-off; inactive = mostly below about 14%; note: read at 38.3 µM for the half of the compounds with a filed dose
Pf growth 96h = P. falciparum growth inhibition at 96 hours | Potency, µM (doses to about 28.7 µM), most hits filed as inhibitors | P. falciparum luciferase reporter growth, 96 h | 320,000 compounds, 6.9% hits
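Delayed-death screen, second-generation endpoint: infected erythrocytes, 2% hematocrit, 0.05% parasitemia final; 96 hours at 37 C, 5% CO2; luciferase detection reagent; luminescence decrease equals reduced growth.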
Each line names hits and unclear results; the compound was inactive in the other large screens. The list is not random: actives were taken first. Their share in the collection is about 21%. Unless noted, calls come from the whole dose curve; as a rule, active = well fitted curve in the direction sought with a large enough effect; inconclusive = small, poorly fitted or top-dose-only effect, or another doubt; inactive = no such curve, though single readings can be large; an effect the other way counts as inactive or inconclusive.

COC(=O)CN(C)C(=O)c1ccccc1OC1CCN(S(C)(=O)=O)CC1	Pf growth 96h 13µM
COc1ccc(OC)c(S(=O)(=O)Nc2cc(C)on2)c1	none (no result: Giardia FBPA inh)
Cc1ccc(C(=O)N2NC(c3ccccc3F)C3C(=O)N(c4cccc(C)c4)C(=O)C32)cc1 (stereo not given)	Pf growth 96h 2.1µM
COc1ccc(/C=C/C(=O)Nc2cc(S(=O)(=O)N3CCOCC3)ccc2C)cc1OC	none (no result: NS1 function inh)
C/C(CC(=O)Nc1ccccn1)=N\NC(=O)C(=O)Nc1cccc(C)c1	Pf growth 96h inconclusive
O=c1c2c(nc3n1CCCCC3)-c1ccccc1CC21CCCCC1	Pf growth 96h 8.3µM
Cc1cccc(-n2c(SCC(=O)N3CC(=O)Nc4ccccc43)nc3ccccc3c2=O)c1C	Pf growth 48h inconclusive, NS1 function inh inconclusive, Pf growth 96h 3.7µM
CCCCOC(=O)c1ccc(NC(=S)NC(=O)c2c(Cl)cnn2C)cc1	Giardia FBPA inh inconclusive
O=[N+]([O-])c1ccc(/C=N/N/C(=N/c2ccccn2)c2ccccn2)cc1	CHX counter 39.7
COc1cc2[nH]c(C(=O)N3CC(C)OC(C)C3)cc2c(OC)c1OC (stereo not given)	none
COCCNc1ncncc1-c1c(C)noc1C	none (no result: Pf growth 48h, NS1 function inh, Shiga toxin inh, CHX counter, Pf growth 96h)
CCCCC[C@H](O)/C=C/[C@@H]1[C@H]2C/C(=C/CCCC(=O)O)O[C@H]2C[C@H]1O	none (no result: NS1 function inh, Shiga toxin inh, CHX counter)
COc1ccc(C(CCN2CCCCC2)c2c(O)cc(OC)cc2OC)cc1 (stereo not given)	Giardia FBPA inh inconclusive, Pf growth 48h 0.66µM, Pf growth 96h 0.47µM
Cc1cc(Cl)ccc1OCC(=O)Nc1nc(N)nc(N)n1	none (no result: Giardia FBPA inh, Pf growth 48h, Shiga toxin inh, CHX counter, Pf growth 96h)
COc1cccc(CN(C)C(=O)[C@@H](NC(=O)c2ccc(C)cc2)C(C)C)c1	none
c1csc(C(c2nnnn2C2CCCC2)N2CCCC3(CCCCC3)C2)c1 (stereo not given)	Pf growth 48h 2.08µM (no result: Pf growth 96h)
O=C(O)c1ccccc1Nc1ccnc(C(F)(F)F)c1	none
CC1CCCC(C)N1C(=O)CSc1nnc(CSc2ncccn2)n1C (stereo not given)	Pf growth 96h 10µM
O=C(CCCO)CCCCCCCCC[C@H]1N[C@H](CO)[C@@H](O)[C@@H]1O	none
CCOC(=O)N1CCc2c(sc(NC(=O)c3ccc(Cl)s3)c2C(N)=O)C1	Pf growth 48h inconclusive, Pf growth 96h 13µM
COc1ccc(CC(=O)Nc2c3c(nn2-c2cccc(C)c2C)CS(=O)C3)cc1OC (stereo not given)	Pf growth 96h 2.6µM
CCc1ccc(-c2csc3[n+]2CCN3C(C)=O)cc1	Pf growth 48h 2.94µM, Pf growth 96h inconclusive
N#CCc1nn2c3c(cnc2c1C#N)C(=O)CCC3	Giardia FBPA inh inconclusive, Pf growth 96h inconclusive
CC1=NN(C(=O)CSCc2ccccc2)C(O)(c2ccc(Cl)cc2)C1 (stereo not given)	Pf growth 96h 12µM
Cn1c(SCC(=O)Nc2ccccc2Oc2ccccc2)nnc1C1CC1	Pf growth 96h inconclusive (no result: Giardia FBPA inh, NS1 function inh, Shiga toxin inh, CHX counter)
CCN(CC)CCn1c(=S)[nH]c2ccc(Cl)cc2c1=O	Pf growth 48h 12µM
COc1cccc(CN2CCNC(=O)C2CC(=O)NCc2cn3ccccc3n2)c1OC (stereo not given)	Pf growth 96h 10.4µM
Cc1cc(C(=O)Nc2cnc3ccccc3c2)ccc1[N+](=O)[O-]	Shiga toxin inh 131.0, CHX counter 53.1 (no result: NS1 function inh)
Cc1ccc2c(c1)C(=O)OC1(O)C3C4C=CC(C4)C3C(=O)N21 (stereo not given)	none
CC(=O)Nc1ccc(OC(=O)c2ccccc2OC(C)=O)cc1	Pf growth 96h inconclusive (no result: Giardia FBPA inh, NS1 function inh, Shiga toxin inh, CHX counter)
COc1ccc(NC2=CC(=O)CC(C)(C)C2)cc1	none
CCOC(=O)c1cc(C)n(-c2ccc(Cl)cc2)c1C	Pf growth 48h inconclusive, Pf growth 96h inconclusive
Cc1ccc2c(c1)C(c1ccncc1)=NNC(c1ccc(C(C)C)cc1)=N2	Pf growth 48h inconclusive, Shiga toxin inh 32, Pf growth 96h inconclusive
CCC(C)Nc1nc(CN2CCOCC2)nc2sc3c(c12)CCC3 (stereo not given)	Pf growth 96h 9.3µM (no result: Pf growth 48h)
CC(C)NC(=S)NC(c1ccccc1)(c1ccccc1)c1ccccc1	Pf growth 48h 6.6µM, Pf growth 96h 8.3µM
COc1cc(C(=O)Nc2ccc3c(c2)OCCO3)c(-n2cnnn2)cc1OC	none
COc1ccc([C@H]2OCC3C2CO[C@@H]3c2ccc(OC)c(OC)c2)cc1OC (stereo not given in full)	none (no result: Pf growth 48h, NS1 function inh, Pf growth 96h)
CN(C(=O)CSc1cn(CC(=O)N2CCOCC2)c2ccccc12)c1ccccc1	NS1 function inh inconclusive, Pf growth 96h inconclusive
COc1ccccc1-c1noc(-c2ccccc2)n1	Shiga toxin inh 89, CHX counter 49
CC1=CC(=C2C(=O)c3ccccc3C2=O)C=C(C)N1C	CHX counter 26
CCCCN1C(=O)CC(Sc2ncccc2C(=O)O)C1=O (stereo not given)	none
CCc1ccc(-c2nc(CS(=O)CC(=O)O)c(C)o2)cc1 (stereo not given)	Shiga toxin inh 53, CHX counter 46
CCSc1nc2cc(OC)c(OC)cc2c(=O)n1CCc1ccccc1	Pf growth 96h inconclusive (no result: Pf growth 48h)
Cc1ccc(C(=O)OCC(=O)N(C)c2c(N)n(Cc3ccccc3)c(=O)[nH]c2=O)s1	none (no result: Giardia FBPA inh, NS1 function inh, Shiga toxin inh, CHX counter)
NS(=O)(=O)c1ccc(CCNC(=O)c2ccc(NS(=O)(=O)c3ccc4[nH]c(=O)[nH]c4c3)cc2)cc1	none (no result: Giardia FBPA inh, NS1 function inh, Shiga toxin inh, CHX counter)
Cc1cc(C)c(C(=O)COC(=O)Cn2c(C)csc2=O)cc1C	Shiga toxin inh 44, CHX counter 24 (no result: Giardia FBPA inh)
CCOC(=O)C1CCN(C(=O)CCC(=O)NNc2nc3ccccc3c3nc(C)nn23)CC1	Pf growth 48h inconclusive, Pf growth 96h inconclusive (no result: Giardia FBPA inh)
Cc1ccc(C(=O)N2CCC(C)CC2)cc1C	Shiga toxin inh 35, CHX counter 17
COc1ccc(Cn2c(SCc3ccccc3C)nc3cc(OC)c(OC)cc3c2=N)cc1	Pf growth 48h 5.9µM, Pf growth 96h 1.7µM
CCN(CC)CCCn1c2c(c(SCC(=O)Nc3nccs3)nc1=O)CCC2	none (no result: Giardia FBPA inh, NS1 function inh, Shiga toxin inh, CHX counter)
CCOC(=O)C1=C(C)OC(N)=C(C#N)C1c1cc(C)sc1C (stereo not given)	none
COc1ccc(/C=C/c2nc(S(=O)(=O)c3ccccc3)c(N(C)C)o2)cc1	Pf growth 48h inconclusive, Pf growth 96h inconclusive (no result: Giardia FBPA inh)
CCOc1ccc(C(=O)Nc2ccc(NC(=O)c3ccccc3)c(C)c2)cc1[N+](=O)[O-]	Pf growth 96h 0.21µM
CCCCCCN=C1CC(C)(C)CC(=O)/C1=C(/O)CCC	Pf growth 48h inconclusive, Pf growth 96h 6.6µM
C/C(=N\NC(=O)c1ccn(C)n1)c1ccc(NC(=O)C2CCC2)cc1	Shiga toxin inh 55.7, CHX counter 27.3 (no result: Giardia FBPA inh)
COC(=O)c1cc2occc2n1Cc1c(F)cccc1Cl	Pf growth 96h 2.6µM
Cc1cc(C)c2c(n1)SCC(=O)N2CC(=O)Nc1cc(F)ccc1F	none
COc1ccc(-c2[nH]ncc2C=O)cc1OC	none (no result: NS1 function inh)
CCOC(=O)C(=Cc1ccc(-n2ccnc2)cc1)C(=O)OCC	Pf growth 48h 13µM, Pf growth 96h inconclusive (no result: NS1 function inh)
c1ccc2c(c1)OCC(c1csc3ncnc(N4CCCC4)c13)O2 (stereo not given)	Pf growth 96h 9.3µM (no result: Pf growth 48h)
O=S(=O)(Nc1cc(S(=O)(=O)N2CCOCC2)ccc1N1CCOCC1)c1ccc2c(c1)OCCO2	Pf growth 48h inconclusive, CHX counter 16.2 (no result: NS1 function inh)
COCCn1c(=O)c(-c2cc(F)cc(F)c2)nc2cnc(N(C)C)nc21	none (no result: Pf growth 48h, NS1 function inh, Shiga toxin inh, CHX counter, Pf growth 96h)
CCCOc1ccc(C(=O)N(Cc2cccs2)C2CCS(=O)(=O)C2)cc1 (stereo not given)	none (no result: Giardia FBPA inh)
S=C(NCCc1ccccc1)Nc1nccs1	Pf growth 96h inconclusive (no result: Giardia FBPA inh, NS1 function inh, Shiga toxin inh, CHX counter)
